This note sets out measurements from PubChem BioAssay (NCI).

About 83,000 compounds went through this panel and 20% of them were active in at least one assay; those are over-represented in the sample as a whole.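 Activity criterion: percent growth below 10, measured after cells in 96-well plates were exposed to a single compound concentration for 48 hours.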 Unmarked numbers belong to inactive results. Active and inactive are the calls of the source.

Common to all, as to assay: NCI-60 one-dose screen, 48 h (100 = growth as untreated, 0 = no growth, -100 = all killed)
The test system of one experiment is HCT-15 colon. The settings on record: 10 µM unless noted.
A further experiment relates to HT29 colon. Particulars: 10 µM unless noted.
For another experiment, the system named is SNB-75 CNS. The settings on record: 10 µM unless noted.
In another experiment the test system is SNB-19 CNS. Particulars: 10 µM unless noted.
Another experiment relates to U251 CNS. The settings on record: 10 µM unless noted.
Another experiment concerns PC-3 prostate. The settings on record: 10 µM unless noted.
A further experiment concerns SK-MEL-5 melanoma. The settings on record: 10 µM unless noted.
Another experiment deals with UACC-62 melanoma. Particulars: 10 µM unless noted.
The subject of the next experiment is LOX IMVI melanoma. Particulars: 10 µM unless noted.
In the next experiment the test system is SK-MEL-28 melanoma. The settings on record: 10 µM unless noted.
In another experiment the test system is SK-MEL-2 melanoma. The settings on record: 10 µM unless noted.
The test system of a further experiment is EKVX NSCLC. Particulars: 10 µM.
The next experiment deals with SN12C renal. Particulars: 10 µM unless noted.
The next experiment concerns UO-31 renal. Particulars: 10 µM unless noted.
A further experiment concerns TK-10 renal. Particulars: 10 µM unless noted.
In a further experiment the test system is ACHN renal. The settings on record: 10 µM unless noted.
A further experiment concerns CCRF-CEM leukemia. Particulars: 10 µM.
For a further experiment, the system named is MOLT-4 leukemia. Particulars: 10 µM unless noted.
In the next experiment the test system is A498 renal. The settings on record: 10 µM unless noted.

Turning to `COC1=C(OC)C(=O)c2ccccc2C1=O`, the growth in the experiment on HCT-15 colon is 101%; in the experiment with HT29 colon it was 107%; in the experiment with SNB-75 CNS, 72.7%; in the experiment on SNB-19 CNS, 102%; in the experiment with U251 CNS it was 89.9%; with PC-3 prostate, 82.3%. In addition, the growth with SK-MEL-5 melanoma is 13.6%; with UACC-62 melanoma, 101%; with LOX IMVI melanoma, 63.4%; in the experiment on SK-MEL-28 melanoma, 101%; in the experiment on SK-MEL-2 melanoma, 107%; in the experiment on EKVX NSCLC, 97.8%. The growth in the experiment on SN12C renal was 108%; in the experiment on UO-31 renal, 78.6%; in the experiment on TK-10 renal, 115%; in the experiment on ACHN renal it was 92%; with CCRF-CEM leukemia it was 61.6%.
For the compound `COc1cc(/C=C/C(=O)/C=C(/C=C/c2ccc(OC(C)=O)c(OC)c2)OB(F)F)ccc1OC(C)=O`, the growth in the experiment on HCT-15 colon was 15.4%; with HT29 colon it was 61.4%; with SNB-75 CNS, 53%; with SNB-19 CNS, 69.4%; in the experiment with U251 CNS it was 33.3%; in the experiment on PC-3 prostate, 63%. Also, the growth with SK-MEL-5 melanoma was 69.6%; in the experiment with UACC-62 melanoma it was 49.6%; in the experiment on LOX IMVI melanoma, 20%; in the experiment on SK-MEL-28 melanoma it was 66.8%; in the experiment on SK-MEL-2 melanoma, 86.9%; in the experiment on EKVX NSCLC, 76.1%. The growth in the experiment on SN12C renal is 42.3%; in the experiment with UO-31 renal, 47%; with TK-10 renal, 80.7%; in the experiment on ACHN renal, 26.5%; in the experiment with CCRF-CEM leukemia, 1.09% (active); in the experiment with MOLT-4 leukemia, 3.59% (active).
As to `Ic1ccc(SSc2ccc(I)cc2)cc1`, the growth is 99.5% in the experiment on HCT-15 colon; 95.3% in the experiment with HT29 colon; 88.4% with SNB-75 CNS; 94.6% in the experiment with SNB-19 CNS; 67.8% in the experiment with U251 CNS; 58.5% in the experiment on PC-3 prostate. The growth is 90.8% in the experiment with SK-MEL-5 melanoma; 97.8% in the experiment on UACC-62 melanoma; 0.697% (active) in the experiment with LOX IMVI melanoma; 108% in the experiment on SK-MEL-28 melanoma; 105% with SK-MEL-2 melanoma; 99.9% in the experiment with EKVX NSCLC. The growth in the experiment with SN12C renal is 71.3%; in the experiment with UO-31 renal, 60.5%; in the experiment on TK-10 renal, 84.4%; in the experiment with ACHN renal it was 113%; in the experiment with CCRF-CEM leukemia it was 17%; with MOLT-4 leukemia it was 32%.
On to `COc1ccc(-c2nc(SCC(C)C)nc(Nc3ccc(C(=O)O)cc3)c2C#N)cc1`, for which the growth in the experiment with HCT-15 colon is 33%; in the experiment with HT29 colon, 94.7%; with SNB-75 CNS it was 88.6%; with SNB-19 CNS, 98.1%; in the experiment with U251 CNS it was 94.8%; in the experiment with PC-3 prostate it was 82.3%. Further, the growth is 63.3% in the experiment on SK-MEL-5 melanoma; 99.3% with UACC-62 melanoma; 88% with LOX IMVI melanoma; 25.5% with SK-MEL-28 melanoma; 57.9% in the experiment with SK-MEL-2 melanoma; 90.7% in the experiment with EKVX NSCLC. Further, the growth in the experiment on SN12C renal is 102%; with UO-31 renal, 92.9%; in the experiment on TK-10 renal, 88.5%; in the experiment with ACHN renal, 89.5%; in the experiment on CCRF-CEM leukemia it was 89.2%; in the experiment on MOLT-4 leukemia, 82.7%.
In the case of `CC[C@H](Nc1ncnc2nc[nH]c12)c1nc2cccc(NCc3ccc(C(=O)NO)o3)c2c(=O)n1-c1ccccc1`, the growth is 103% in the experiment on HCT-15 colon; 91.3% in the experiment with HT29 colon; 71.6% in the experiment with SNB-75 CNS; 99.7% in the experiment with SNB-19 CNS; 107% in the experiment on U251 CNS; 93.3% with PC-3 prostate. In addition, the growth was 101% in the experiment on SK-MEL-5 melanoma; 92.6% in the experiment on UACC-62 melanoma; 95.4% in the experiment on LOX IMVI melanoma; 100% in the experiment with SK-MEL-28 melanoma; 102% in the experiment on SK-MEL-2 melanoma; 110% in the experiment with EKVX NSCLC. Besides, the growth in the experiment on SN12C renal was 95.2%; in the experiment on UO-31 renal, 79%; with TK-10 renal, 84.1%; with ACHN renal it was 97.3%; in the experiment on A498 renal it was 97%; in the experiment with CCRF-CEM leukemia, 88.7%. Besides, in the experiment on MOLT-4 leukemia, the growth was 97.8%.
On to `C/C=C(/C)C(=O)OC1C=C(CO)C(=O)C(OC(=O)/C(C)=C\C)C1C(C)C` (stereo unspecified), for which the growth with HCT-15 colon was -49.3% (active); in the experiment with HT29 colon, -65.6% (active); in the experiment with SNB-75 CNS it was -43.4% (active); with SNB-19 CNS, -54% (active); with U251 CNS it was -73.8% (active); in the experiment on PC-3 prostate, -54.1% (active). Also, the growth was -99.3% (active) with SK-MEL-5 melanoma; -84.7% (active) in the experiment with UACC-62 melanoma; -92.5% (active) in the experiment on LOX IMVI melanoma; -92.6% (active) in the experiment on SK-MEL-28 melanoma; -48.9% (active) with SK-MEL-2 melanoma; -55.1% (active) in the experiment with EKVX NSCLC. In addition, the growth in the experiment on SN12C renal is -56.9% (active); in the experiment on UO-31 renal, -100% (active); with TK-10 renal, -88.8% (active); in the experiment with ACHN renal it was -100% (active); in the experiment with A498 renal, -77.6% (active); in the experiment with CCRF-CEM leukemia, -3.36% (active). In the experiment with MOLT-4 leukemia, the growth was -16.8% (active).
Turning to `CCCC(=O)Nc1ccccc1C(=O)O`, the growth in the experiment with HCT-15 colon is 95.4%; with HT29 colon, 96.6%; in the experiment with SNB-75 CNS, 89.4%; in the experiment on SNB-19 CNS it was 106%; in the experiment on U251 CNS it was 89.7%; in the experiment with PC-3 prostate, 103%. In addition, the growth with SK-MEL-5 melanoma is 99%; in the experiment on UACC-62 melanoma it was 105%; in the experiment on LOX IMVI melanoma, 92.5%; in the experiment on SK-MEL-28 melanoma it was 107%; with SK-MEL-2 melanoma, 100%; in the experiment on EKVX NSCLC, 96.4%. The growth with SN12C renal was 109%; in the experiment on UO-31 renal it was 91.3%; with TK-10 renal it was 92.3%; in the experiment with ACHN renal it was 108%; in the experiment with CCRF-CEM leukemia, 104%; with MOLT-4 leukemia, 98.6%.
Regarding `CC(=O)OCC1O[C@@H](OC(C)=O)[C@@H](NC(=O)NS(=O)(=O)c2ccccc2)C(OC(C)=O)[C@@H]1OC(C)=O` (stereo partly specified), the growth in the experiment on HCT-15 colon was 96.6%; in the experiment with HT29 colon, 111%; in the experiment on SNB-75 CNS it was 91.2%; in the experiment with SNB-19 CNS, 98.7%; in the experiment with U251 CNS it was 106%; with PC-3 prostate it was 102%. For the same compound, the growth in the experiment on SK-MEL-5 melanoma was 102%; with UACC-62 melanoma, 101%; in the experiment with LOX IMVI melanoma, 99.6%; with SK-MEL-28 melanoma, 108%; in the experiment with SK-MEL-2 melanoma, -51.6% (active); in the experiment on EKVX NSCLC it was 96.4%. Moreover, the growth in the experiment on SN12C renal was 97.2%; in the experiment on UO-31 renal, 90.9%; in the experiment on TK-10 renal, 98.6%; with ACHN renal, 104%; in the experiment with A498 renal, 71.9%; in the experiment with CCRF-CEM leukemia, 97%. Besides, the growth in the experiment on MOLT-4 leukemia was 98.6%.
